Assay outcomes from PubChem.
IL1B secr inh: inflammasome signaling inhibition, IL-1 beta readout | THP-1 LPS/ATP IL-1B secretion, AlphaLISA, 16 h; stronger effect = lower value | activity change, % at 57.5 µM | 360,000 tested, 4.7% active; in the data active = activity change below about -50%; inconclusive = mostly about -30% to -49%
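THP-1 cells pretreated 1 hr with compounds (up to 57.5 uM final), then stimulated with LPS (250 ng/mL final) plus ATP (1.25 mM final); secreted IL-1B measured by AlphaLISA after 16 hr, decreased signal indicating inhibition.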
HT1080 IDH1KD tx: kills HT-1080 cells with IDH1 knockdown. Potency, µM (highest dose often 46.1 µM), inactives show top-dose activity, negative = toxicity, hits mostly cytotoxic. 360,000 tested, 2% active. HT-1080 IDH1 knockdown viability, ATP luminescence, 48 h;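 note: potency is the fitted concentration of half-maximal effect; 0% = DMSO wells and -100% = cell-free medium wells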
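IDH1KD HT-1080 cells, 750/well, RPMI + 5% FBS; compound pinned after 2 h settling; 48 h, 37 °C; CellTiter-Glo luminescence; % activity normalised to DMSO and no-cell wells; curves fitted, classed by r2 and efficacy.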
TDP1 cell CPT: growth inhibition of DT40 Tdp1-/-;hTDP1 cells with camptothecin (screen for TDP1 inhibitors). chicken DT40 Tdp1-/-;hTDP1 cells + 20 nM CPT, ATP luminescence, 48 h. Potency, µM (doses to about 46.2 µM), inactives show at the top dose activity change, negative = growth inhibition, usual class: inhibitors. 420,000 tested, 12% active. AID 686979; note: potency is the fitted concentration of half-maximal effect; nearly all actives have a fitted effect of over 55% in size
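Cell growth measured by CellTiter-Glo luminescence after a minimum 48 h, 37 C compound exposure with 20 nM CPT in Tdp1-knockout DT40 cells stably expressing hTDP1, seeded 400/well; qHTS titration format.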
HT1080-NT tox: kills 2HG-producing HT-1080-NT fibrosarcoma cells | HT-1080-NT fibrosarcoma viability, CellTiter-Glo ATP luminescence, 48 h | AID 686970 | Potency, µM (series often up to 46.1 µM), for the others: at the top dose activity, negative = less viability, usual class: cytotoxic | 360,000 tested, 1.6% active;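 note: NT is the 2HG producing partner of a matched IDH1 knockdown line; potency is the fitted concentration of half-maximal effect; 0% = DMSO-treated cells and -100% = media-only wells without cells; nearly all actives have a fitted effect of over 55% in size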
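A 48-hour cytotoxicity screen used HT-1080-NT cells plated 2 hours before compound delivery. ATP-based CellTiter-Glo luminescence measured viability, normalized to DMSO and no-cell controls.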
TDP1 cell noCPT: qHTS for Inhibitors of human tyrosyl-DNA phosphodiesterase 1 (TDP1): qHTS in cells in absence of CPT | DT40 Tdp1-/- hTDP1 cells, no CPT, ATP luminescence, 48 h | Potency, µM (titrated, usually from 46.2 µM), for the others: top-dose activity change, negative = growth inhibition, hits mostly inhibitors | 420,000 tested, 15% active; note: potency is the fitted concentration of half-maximal effect; nearly all actives have a fitted effect of over 55% in size
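Luminescent ATP content (CellTiter-Glo) served as the growth readout. Knockout chicken DT40 cells expressing human TDP1 were exposed to compounds without camptothecin for a minimum 48 hr at 37 °C.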
* = called active by the depositor; [ ] = dose if it differs, or a comment. Shown are actives, neighbours in structure and some others; about 19% of the full set was active somewhere. Unless noted, calls come from the whole dose curve; as a rule, active = well fitted curve in the direction sought with a large enough effect; inconclusive = small, poorly fitted or top-dose-only effect, or another doubt; inactive = no such curve, though single readings can be large; an effect the other way counts as inactive or inconclusive. Unless noted, % is set by controls: 0 for no effect and ±100 for the full control effect.

CCOC(=O)N/N=C/c1ccccc1F was read as IL1B secr inh 4, HT1080 IDH1KD tx 8%, TDP1 cell CPT 15%, HT1080-NT tox 19% and TDP1 cell noCPT 10%.
Screening CCCCCOC(=O)c1ccc(Nc2nc(C(=O)OCC)nc3ccccc23)cc1 returned TDP1 cell CPT 3.3µM* and TDP1 cell noCPT 1.3µM*.
`O=C(O)COn1c(-c2ccccc2)nc2ccc(Cl)cc21` gave IL1B secr inh -4, HT1080 IDH1KD tx 1%, TDP1 cell CPT 27%, HT1080-NT tox -2% and TDP1 cell noCPT -10%.
For CCCCn1c(CN2CCN(C(=O)OCC)CC2)nc2c1c(=O)n(C)c(=O)n2C the results were IL1B secr inh 45, HT1080 IDH1KD tx 5%, TDP1 cell CPT 12µM*, HT1080-NT tox -2% and TDP1 cell noCPT 9.2µM*.
COc1ccc(-c2c(C(=O)c3ccccc3)[nH]c(N)c2C(N)=O)cc1OC was read as IL1B secr inh -10, HT1080 IDH1KD tx -1%, TDP1 cell CPT inconclusive, HT1080-NT tox 5% and TDP1 cell noCPT -4%.
`COC(=O)C1CCCCN1Cc1ccc2c(c1)CN(C(=O)c1ccc(C)s1)CCO2` (stereo not given) gave TDP1 cell CPT 3%[9.04 µM] and TDP1 cell noCPT -25%.
`CCN(CC)C(=O)c1ccc2nc([C@H]3C[C@H](O)[C@@H](CO)O3)[nH]c2c1` gave IL1B secr inh 14, HT1080 IDH1KD tx 14%, TDP1 cell CPT -9%, HT1080-NT tox -2% and TDP1 cell noCPT -7%.
For C=CCn1c(C)cc(C(=O)COC(=O)/C=C/c2c(C)nn(C3CCS(=O)(=O)C3)c2Cl)c1C (stereo not given) the results were IL1B secr inh -28, HT1080 IDH1KD tx 1%, TDP1 cell CPT inconclusive, HT1080-NT tox -2% and TDP1 cell noCPT -25%.
COc1ccc(-c2csc3ncnc(N4CCN(c5cccc(OC)c5)CC4)c23)cc1 was read as IL1B secr inh -6, HT1080 IDH1KD tx 1%, TDP1 cell CPT 16µM*, HT1080-NT tox -12% and TDP1 cell noCPT 18µM*.
For CCOC(=O)CSC1=C(C#N)C(=O)NC(c2ccc(OC)c(OC)c2)S1 (stereo not given) the results were IL1B secr inh -2, HT1080 IDH1KD tx 8%, TDP1 cell CPT 16µM*, HT1080-NT tox 6% and TDP1 cell noCPT 12µM*.
`CC1=C(C(=O)N(C)C)CC(CC(=O)NCc2cccc3ccccc23)C(=O)N1CCCN1CCCC1=O` (stereo not given) gave IL1B secr inh 11, HT1080 IDH1KD tx 6%, TDP1 cell CPT 21%, HT1080-NT tox 0% and TDP1 cell noCPT 16%.
Screening CSc1ncccc1C(=O)Nc1nc2c(C)cccc2s1 returned IL1B secr inh -24, HT1080 IDH1KD tx 5%, TDP1 cell CPT -2%, HT1080-NT tox 17% and TDP1 cell noCPT inconclusive.
`COc1ccc(Br)cc1CN1CCC(N2CCCC2)CC1` gave IL1B secr inh -67*, HT1080 IDH1KD tx -15%, TDP1 cell CPT inconclusive, HT1080-NT tox -3% and TDP1 cell noCPT inconclusive.
Screening CCn1c2ccccc2c2nc3cc(S(=O)(=O)N4CCOCC4)ccc3nc21 returned IL1B secr inh inconclusive, HT1080 IDH1KD tx -18%, TDP1 cell CPT 15µM*, HT1080-NT tox -17% and TDP1 cell noCPT 13µM*.
Screening COc1cc(OC)cc(C(=O)OC/C(O)=C(\C#N)c2nc3ccccc3[nH]2)c1 returned IL1B secr inh 41, HT1080 IDH1KD tx -28%, TDP1 cell CPT inconclusive, HT1080-NT tox -28% and TDP1 cell noCPT inconclusive.
Screening CCSc1ncc(/C=N/Nc2ccc(Cl)cc2)n1C returned IL1B secr inh 3, HT1080 IDH1KD tx inconclusive, TDP1 cell CPT inconclusive, HT1080-NT tox inconclusive and TDP1 cell noCPT inconclusive.
O=C(NCCCn1ccnc1)C(=O)NCC(c1cccnc1)N1CCN(c2ccccc2)CC1 (stereo not given) was read as IL1B secr inh -8, HT1080 IDH1KD tx -1%, TDP1 cell CPT -7%, HT1080-NT tox 14% and TDP1 cell noCPT -3%.
